Results as given in the supplement of paper PMC11732987, “Enantioselective OTUD7B fragment discovery through chemoproteomics screening and high-throughput optimisation” (Communications Chemistry, 2025).

Tests used:
Assay in all cases: log2 ratio of Biotin-Ahx-Ub-VS probe labelling (fragment/DMSO); higher = less target engagement (more negative = stronger competition), active = hit call of the paper (q ≤ 0.05, log2 ratio ≤ -1)
Conditions in all cases: compound concentration: 200 uM; treatment time: 3 h
USP42 = molecular target: T1, USP42 (UniProt Q9H9J4)
T1 sequence (whole entry): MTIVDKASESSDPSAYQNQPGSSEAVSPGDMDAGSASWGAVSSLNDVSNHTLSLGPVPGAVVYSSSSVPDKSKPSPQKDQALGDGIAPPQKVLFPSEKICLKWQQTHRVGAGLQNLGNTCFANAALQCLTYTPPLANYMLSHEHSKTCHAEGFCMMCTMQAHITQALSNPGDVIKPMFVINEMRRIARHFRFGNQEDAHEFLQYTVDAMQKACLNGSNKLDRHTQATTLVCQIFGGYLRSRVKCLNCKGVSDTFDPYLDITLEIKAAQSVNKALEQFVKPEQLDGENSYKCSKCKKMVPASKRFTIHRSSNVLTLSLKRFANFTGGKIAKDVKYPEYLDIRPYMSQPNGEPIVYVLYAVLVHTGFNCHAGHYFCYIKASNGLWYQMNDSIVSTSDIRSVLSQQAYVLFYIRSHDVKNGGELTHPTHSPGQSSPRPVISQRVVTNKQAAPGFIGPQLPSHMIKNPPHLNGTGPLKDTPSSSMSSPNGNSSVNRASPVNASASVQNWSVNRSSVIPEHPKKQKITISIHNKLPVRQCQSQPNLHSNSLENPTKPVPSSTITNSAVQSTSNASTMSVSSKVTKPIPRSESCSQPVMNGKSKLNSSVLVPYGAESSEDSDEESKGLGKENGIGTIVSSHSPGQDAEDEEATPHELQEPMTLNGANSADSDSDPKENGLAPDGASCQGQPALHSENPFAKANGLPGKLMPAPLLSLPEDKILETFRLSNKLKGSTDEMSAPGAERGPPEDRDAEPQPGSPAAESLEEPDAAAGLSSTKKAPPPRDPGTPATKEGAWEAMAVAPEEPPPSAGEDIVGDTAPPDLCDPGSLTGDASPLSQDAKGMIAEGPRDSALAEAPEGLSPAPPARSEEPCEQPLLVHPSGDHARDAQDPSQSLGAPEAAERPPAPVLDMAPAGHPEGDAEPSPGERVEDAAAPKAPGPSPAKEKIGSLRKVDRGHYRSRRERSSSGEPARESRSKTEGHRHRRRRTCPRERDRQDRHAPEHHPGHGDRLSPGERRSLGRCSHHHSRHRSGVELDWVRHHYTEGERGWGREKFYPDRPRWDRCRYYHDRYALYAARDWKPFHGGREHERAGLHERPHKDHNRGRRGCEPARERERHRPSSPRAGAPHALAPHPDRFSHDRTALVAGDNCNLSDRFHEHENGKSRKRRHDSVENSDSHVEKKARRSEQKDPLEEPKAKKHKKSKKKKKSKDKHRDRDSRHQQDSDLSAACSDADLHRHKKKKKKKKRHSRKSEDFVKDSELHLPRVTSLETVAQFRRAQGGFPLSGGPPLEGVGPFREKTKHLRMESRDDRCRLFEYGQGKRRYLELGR
Outline: (§1)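 In triplicate, 495 µg of HEK293T lysate per sample was incubated with fragment at 200 µM or vehicle for 3 h. Biotin-Ahx-Ub-VS was then added to 0.5 µM final for 1 h, and labelled DUBs were captured with NeutrAvidin, digested with LysC and trypsin, and measured by diaPASEF LC-MS/MS. Data are average log2 fragment/vehicle ratios by unpaired t-test from global-median-normalised Spectronaut label-free quantities, restricted to proteins with ≥2 unique peptides.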

USP46 = USP46 (UniProt P62068)
Outline: as §1

USP47 = molecular target: T2, USP47 (UniProt Q96K76)
T2 sequence (whole entry): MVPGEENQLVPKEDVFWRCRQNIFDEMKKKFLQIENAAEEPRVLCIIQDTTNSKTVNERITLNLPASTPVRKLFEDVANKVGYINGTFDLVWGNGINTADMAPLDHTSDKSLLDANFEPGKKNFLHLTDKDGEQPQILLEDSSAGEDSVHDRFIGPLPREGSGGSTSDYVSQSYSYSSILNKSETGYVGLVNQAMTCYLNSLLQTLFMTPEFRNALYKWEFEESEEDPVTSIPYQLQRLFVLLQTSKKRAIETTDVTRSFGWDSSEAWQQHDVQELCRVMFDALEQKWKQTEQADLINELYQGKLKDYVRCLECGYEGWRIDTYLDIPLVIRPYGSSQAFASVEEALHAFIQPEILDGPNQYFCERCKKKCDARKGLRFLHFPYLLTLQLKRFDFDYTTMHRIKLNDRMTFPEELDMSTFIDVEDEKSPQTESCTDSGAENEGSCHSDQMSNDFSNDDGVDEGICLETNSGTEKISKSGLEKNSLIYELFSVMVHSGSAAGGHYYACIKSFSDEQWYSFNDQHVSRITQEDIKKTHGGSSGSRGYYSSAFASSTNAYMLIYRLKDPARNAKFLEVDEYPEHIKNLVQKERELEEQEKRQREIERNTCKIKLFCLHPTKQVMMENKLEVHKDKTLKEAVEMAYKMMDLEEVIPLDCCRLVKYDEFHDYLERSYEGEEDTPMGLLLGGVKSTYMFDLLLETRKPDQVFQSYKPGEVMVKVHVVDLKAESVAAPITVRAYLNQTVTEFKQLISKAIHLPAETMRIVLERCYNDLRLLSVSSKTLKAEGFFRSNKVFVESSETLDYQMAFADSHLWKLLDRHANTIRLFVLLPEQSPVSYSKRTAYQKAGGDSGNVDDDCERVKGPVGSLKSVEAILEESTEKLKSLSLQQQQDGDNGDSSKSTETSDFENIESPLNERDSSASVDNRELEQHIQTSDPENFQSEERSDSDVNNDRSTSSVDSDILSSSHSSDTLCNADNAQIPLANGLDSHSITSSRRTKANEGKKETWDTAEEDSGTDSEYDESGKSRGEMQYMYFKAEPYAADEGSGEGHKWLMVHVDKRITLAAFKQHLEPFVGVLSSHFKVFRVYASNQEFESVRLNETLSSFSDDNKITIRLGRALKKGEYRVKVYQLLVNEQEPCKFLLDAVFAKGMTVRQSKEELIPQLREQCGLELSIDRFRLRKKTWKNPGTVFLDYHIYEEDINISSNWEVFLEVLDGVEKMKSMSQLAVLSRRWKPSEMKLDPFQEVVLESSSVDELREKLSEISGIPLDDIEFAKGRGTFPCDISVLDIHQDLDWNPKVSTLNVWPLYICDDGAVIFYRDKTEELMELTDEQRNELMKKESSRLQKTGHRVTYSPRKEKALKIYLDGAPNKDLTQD
Outline: as §1

USP48 = molecular target: T3, USP48 (UniProt Q86UV5)
T3 sequence (whole entry): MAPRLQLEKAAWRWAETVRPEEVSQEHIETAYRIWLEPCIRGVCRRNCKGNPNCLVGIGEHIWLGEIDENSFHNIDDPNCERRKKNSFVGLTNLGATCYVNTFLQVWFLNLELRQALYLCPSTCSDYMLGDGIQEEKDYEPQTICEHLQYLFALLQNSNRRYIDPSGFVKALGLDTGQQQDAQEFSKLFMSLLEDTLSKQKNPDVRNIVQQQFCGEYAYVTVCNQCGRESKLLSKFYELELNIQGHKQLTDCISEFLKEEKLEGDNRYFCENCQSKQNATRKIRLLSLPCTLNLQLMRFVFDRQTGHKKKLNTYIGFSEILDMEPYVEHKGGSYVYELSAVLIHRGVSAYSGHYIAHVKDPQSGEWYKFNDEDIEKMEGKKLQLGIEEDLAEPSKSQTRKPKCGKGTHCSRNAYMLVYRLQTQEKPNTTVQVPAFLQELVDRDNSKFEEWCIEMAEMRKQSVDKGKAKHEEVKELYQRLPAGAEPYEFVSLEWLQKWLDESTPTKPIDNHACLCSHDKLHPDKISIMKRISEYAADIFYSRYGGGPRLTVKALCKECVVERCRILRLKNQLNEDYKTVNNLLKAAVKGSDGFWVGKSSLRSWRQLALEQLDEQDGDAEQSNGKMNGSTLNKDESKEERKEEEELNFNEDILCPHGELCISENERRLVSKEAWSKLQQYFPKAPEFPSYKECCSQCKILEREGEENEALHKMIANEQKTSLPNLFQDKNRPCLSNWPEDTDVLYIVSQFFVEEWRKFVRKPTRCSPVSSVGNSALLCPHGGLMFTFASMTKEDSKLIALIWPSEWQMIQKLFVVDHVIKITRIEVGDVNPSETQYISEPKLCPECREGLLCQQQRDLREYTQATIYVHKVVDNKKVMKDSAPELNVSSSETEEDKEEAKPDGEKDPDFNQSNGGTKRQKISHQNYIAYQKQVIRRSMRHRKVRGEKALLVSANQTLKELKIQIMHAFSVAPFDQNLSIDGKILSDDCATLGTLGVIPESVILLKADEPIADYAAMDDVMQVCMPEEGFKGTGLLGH
Outline: as §1

USP5 = molecular target: T4, USP5 (UniProt P45974)
T4 sequence (whole entry): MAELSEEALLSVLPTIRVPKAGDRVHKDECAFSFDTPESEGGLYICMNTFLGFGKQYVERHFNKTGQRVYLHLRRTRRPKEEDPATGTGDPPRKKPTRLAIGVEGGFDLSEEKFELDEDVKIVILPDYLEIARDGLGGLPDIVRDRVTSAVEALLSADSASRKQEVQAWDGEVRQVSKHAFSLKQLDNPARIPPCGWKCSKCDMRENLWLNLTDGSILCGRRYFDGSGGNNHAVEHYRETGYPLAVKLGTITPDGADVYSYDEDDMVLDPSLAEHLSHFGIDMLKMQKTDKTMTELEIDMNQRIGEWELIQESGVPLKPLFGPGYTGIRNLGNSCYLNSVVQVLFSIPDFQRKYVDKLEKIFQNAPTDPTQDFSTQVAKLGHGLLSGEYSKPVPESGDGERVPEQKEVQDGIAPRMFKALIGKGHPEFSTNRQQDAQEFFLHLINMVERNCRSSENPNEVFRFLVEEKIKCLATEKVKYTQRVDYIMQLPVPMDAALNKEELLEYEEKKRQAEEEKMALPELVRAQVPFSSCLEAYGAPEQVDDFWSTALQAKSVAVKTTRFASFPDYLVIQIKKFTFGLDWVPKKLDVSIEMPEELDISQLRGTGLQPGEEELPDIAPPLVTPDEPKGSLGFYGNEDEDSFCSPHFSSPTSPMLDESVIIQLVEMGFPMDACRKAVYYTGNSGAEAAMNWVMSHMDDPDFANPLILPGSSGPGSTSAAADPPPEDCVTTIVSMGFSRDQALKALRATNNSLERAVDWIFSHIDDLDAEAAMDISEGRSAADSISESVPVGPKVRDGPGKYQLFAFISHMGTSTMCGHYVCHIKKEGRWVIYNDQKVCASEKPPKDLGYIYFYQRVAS
Outline: as §1

USP54 = USP54 (UniProt Q70EL1)
Outline: as §1

USP7 = USP7 (UniProt Q93009)
Outline: as §1

USP8 = molecular target: T5, USP8 (UniProt P40818)
T5 sequence (whole entry): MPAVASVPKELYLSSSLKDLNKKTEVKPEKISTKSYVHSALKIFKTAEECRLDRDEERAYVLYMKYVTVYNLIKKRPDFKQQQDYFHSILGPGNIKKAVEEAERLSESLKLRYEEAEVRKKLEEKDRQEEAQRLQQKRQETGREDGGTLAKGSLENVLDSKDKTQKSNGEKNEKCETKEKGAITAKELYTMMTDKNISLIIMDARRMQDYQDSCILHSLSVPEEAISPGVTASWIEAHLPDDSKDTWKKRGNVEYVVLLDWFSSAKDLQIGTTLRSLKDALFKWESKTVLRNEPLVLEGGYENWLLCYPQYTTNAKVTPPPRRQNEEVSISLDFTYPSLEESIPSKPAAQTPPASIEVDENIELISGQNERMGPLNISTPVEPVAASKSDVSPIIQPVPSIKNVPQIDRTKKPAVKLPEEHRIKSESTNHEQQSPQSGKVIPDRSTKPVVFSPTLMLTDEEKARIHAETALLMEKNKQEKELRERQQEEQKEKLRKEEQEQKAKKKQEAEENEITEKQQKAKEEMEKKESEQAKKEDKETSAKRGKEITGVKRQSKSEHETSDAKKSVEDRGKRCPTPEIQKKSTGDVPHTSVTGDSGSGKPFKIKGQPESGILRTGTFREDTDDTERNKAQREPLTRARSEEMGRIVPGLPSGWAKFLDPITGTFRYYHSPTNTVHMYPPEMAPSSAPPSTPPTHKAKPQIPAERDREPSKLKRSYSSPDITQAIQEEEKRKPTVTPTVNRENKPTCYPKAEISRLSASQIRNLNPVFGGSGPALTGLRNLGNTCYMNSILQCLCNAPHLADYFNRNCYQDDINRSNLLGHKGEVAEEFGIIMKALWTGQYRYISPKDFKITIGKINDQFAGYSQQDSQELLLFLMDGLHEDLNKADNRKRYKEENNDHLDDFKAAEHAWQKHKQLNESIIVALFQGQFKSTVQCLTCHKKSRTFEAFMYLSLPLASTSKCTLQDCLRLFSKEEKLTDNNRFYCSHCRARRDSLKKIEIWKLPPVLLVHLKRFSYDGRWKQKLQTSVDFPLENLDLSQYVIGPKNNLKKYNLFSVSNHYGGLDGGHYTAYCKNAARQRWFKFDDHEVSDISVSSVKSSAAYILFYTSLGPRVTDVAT
Outline: as §1

Measured: log2 ratio of Biotin-Ahx-Ub-VS probe labelling

Chain of USP54 (Q70EL1 whole entry): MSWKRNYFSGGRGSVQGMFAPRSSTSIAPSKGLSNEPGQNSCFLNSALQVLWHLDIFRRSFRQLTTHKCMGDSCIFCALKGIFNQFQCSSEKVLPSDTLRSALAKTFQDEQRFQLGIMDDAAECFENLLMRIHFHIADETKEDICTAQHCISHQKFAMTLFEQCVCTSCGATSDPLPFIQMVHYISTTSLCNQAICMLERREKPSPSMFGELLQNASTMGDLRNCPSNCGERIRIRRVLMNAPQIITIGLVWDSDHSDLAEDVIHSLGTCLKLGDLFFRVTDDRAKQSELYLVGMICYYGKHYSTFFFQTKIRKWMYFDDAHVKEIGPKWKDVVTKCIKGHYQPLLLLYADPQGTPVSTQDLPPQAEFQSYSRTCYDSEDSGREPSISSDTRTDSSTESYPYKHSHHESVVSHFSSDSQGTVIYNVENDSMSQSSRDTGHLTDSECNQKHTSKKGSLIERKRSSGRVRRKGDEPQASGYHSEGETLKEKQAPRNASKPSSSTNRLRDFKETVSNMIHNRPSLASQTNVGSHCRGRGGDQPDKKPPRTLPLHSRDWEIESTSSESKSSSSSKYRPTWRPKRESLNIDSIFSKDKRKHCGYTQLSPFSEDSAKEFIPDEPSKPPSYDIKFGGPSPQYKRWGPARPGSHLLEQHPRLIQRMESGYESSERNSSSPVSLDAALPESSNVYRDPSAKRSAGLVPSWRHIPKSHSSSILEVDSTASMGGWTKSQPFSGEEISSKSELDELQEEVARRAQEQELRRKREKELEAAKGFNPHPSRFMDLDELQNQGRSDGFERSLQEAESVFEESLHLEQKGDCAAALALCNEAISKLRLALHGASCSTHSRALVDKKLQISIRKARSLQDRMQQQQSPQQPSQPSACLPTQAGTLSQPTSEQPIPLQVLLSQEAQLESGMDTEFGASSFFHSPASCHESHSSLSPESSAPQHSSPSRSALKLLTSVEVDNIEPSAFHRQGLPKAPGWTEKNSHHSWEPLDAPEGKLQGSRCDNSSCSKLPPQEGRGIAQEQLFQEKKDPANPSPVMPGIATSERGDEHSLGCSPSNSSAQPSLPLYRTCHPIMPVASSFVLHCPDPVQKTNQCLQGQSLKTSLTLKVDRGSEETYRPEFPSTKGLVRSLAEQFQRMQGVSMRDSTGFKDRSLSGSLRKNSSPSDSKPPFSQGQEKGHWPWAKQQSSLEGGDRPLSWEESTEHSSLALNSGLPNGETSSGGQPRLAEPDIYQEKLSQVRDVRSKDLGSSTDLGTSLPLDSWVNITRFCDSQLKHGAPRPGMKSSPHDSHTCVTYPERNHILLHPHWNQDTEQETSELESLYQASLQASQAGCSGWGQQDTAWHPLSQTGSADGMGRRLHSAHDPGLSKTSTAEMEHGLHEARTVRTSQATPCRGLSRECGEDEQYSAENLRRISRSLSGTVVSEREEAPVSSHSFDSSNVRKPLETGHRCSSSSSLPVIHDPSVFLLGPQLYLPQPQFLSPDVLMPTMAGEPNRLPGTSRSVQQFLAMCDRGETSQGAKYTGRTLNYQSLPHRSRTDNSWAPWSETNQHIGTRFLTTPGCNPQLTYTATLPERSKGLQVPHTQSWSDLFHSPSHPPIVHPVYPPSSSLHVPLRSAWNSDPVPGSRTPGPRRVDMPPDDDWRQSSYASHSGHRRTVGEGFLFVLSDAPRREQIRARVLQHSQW
Chain of USP7 (Q93009 whole entry, looked up): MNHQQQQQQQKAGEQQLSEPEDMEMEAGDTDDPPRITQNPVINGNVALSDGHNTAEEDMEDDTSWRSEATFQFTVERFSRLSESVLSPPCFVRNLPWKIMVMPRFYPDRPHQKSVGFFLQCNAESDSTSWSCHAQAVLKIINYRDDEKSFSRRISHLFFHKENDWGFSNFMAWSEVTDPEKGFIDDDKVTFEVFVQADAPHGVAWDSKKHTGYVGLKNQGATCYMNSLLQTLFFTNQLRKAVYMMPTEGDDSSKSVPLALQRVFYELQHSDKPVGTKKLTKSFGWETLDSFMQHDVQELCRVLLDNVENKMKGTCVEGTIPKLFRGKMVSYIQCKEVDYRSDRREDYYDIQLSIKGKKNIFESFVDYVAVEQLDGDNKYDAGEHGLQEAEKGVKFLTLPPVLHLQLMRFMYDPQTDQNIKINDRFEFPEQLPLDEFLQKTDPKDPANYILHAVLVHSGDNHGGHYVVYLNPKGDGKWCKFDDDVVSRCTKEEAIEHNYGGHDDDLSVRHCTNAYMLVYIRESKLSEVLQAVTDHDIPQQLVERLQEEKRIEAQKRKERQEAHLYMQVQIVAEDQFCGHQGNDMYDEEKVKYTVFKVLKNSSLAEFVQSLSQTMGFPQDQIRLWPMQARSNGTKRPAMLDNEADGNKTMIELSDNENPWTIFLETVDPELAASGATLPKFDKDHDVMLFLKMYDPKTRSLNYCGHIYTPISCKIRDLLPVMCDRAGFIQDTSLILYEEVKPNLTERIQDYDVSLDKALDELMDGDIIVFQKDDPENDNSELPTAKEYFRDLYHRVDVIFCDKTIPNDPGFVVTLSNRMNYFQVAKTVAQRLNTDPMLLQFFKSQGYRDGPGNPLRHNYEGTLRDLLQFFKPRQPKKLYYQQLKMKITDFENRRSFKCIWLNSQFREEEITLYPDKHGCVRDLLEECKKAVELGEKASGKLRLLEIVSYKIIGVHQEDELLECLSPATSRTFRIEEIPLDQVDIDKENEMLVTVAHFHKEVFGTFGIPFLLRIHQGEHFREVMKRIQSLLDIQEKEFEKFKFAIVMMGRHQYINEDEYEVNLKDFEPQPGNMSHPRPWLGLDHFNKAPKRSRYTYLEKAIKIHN
Chain of USP46 (P62068 whole entry): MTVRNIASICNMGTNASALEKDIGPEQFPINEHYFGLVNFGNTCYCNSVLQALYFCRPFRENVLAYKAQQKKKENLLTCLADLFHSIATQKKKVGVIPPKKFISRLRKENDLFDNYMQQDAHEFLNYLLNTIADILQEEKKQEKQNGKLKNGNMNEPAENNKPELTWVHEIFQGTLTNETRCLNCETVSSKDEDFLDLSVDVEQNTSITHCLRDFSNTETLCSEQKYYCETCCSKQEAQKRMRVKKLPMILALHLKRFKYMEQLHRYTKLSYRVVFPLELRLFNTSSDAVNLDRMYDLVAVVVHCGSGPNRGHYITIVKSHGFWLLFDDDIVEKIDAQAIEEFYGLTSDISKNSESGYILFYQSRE

Cc1cc(C2CCCN2C(=O)CCl)nn1C.Cl (stereo not drawn)
inactive: USP42 0.512 | USP46 -0.144 | USP47 -0.308 | USP48 -0.159 | USP5 -0.0636 | USP54 -0.39 | USP7 -0.329 | USP8 -0.274
